PubChem BioAssay (NCI)
Compounds without any hit were thinned out: in the full panel of roughly 83,000, 20% have a hit.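 Results are percent growth after 48 hours of single-concentration exposure. 100 means growth as in untreated cells, lower positive values show inhibition; negative values down to -100 show cell death.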 A number with no mark means an inactive call. Activity calls are given as the source filed them. The calls were made as follows: active = growth percent below 10; inactive = the rest.

What was measured:
Assay in all cases: NCI-60 one-dose screen, 48 h (100 = growth as untreated, 0 = no growth, -100 = all killed)
Settings in all cases: 10 µM unless noted
NCI-H23 lung = system: NCI-H23 lung
NCI-H226 lung = system: NCI-H226 lung
NCI-H322M lung = system: NCI-H322M lung
HOP-62 NSCLC = system: HOP-62 NSCLC
NCI-H460 lung = system: NCI-H460 lung
NCI-H522 lung = system: NCI-H522 lung
A549/ATCC NSCLC = system: A549/ATCC NSCLC
786-0 renal = system: 786-0 renal
COLO 205 colon = system: COLO 205 colon
DU-145 prostate = system: DU-145 prostate
K-562 leukemia = system: K-562 leukemia
MALME-3M melanoma = system: MALME-3M melanoma
MDA-MB-231 breast = system: MDA-MB-231 breast
RXF 393 renal = system: RXF 393 renal
SF-268 CNS = system: SF-268 CNS
SF-295 CNS = system: SF-295 CNS
SF-539 CNS = system: SF-539 CNS
UACC-257 melanoma = system: UACC-257 melanoma
M14 melanoma = system: M14 melanoma
HOP-92 NSCLC = system: HOP-92 NSCLC

Row | SMILES | growth (NCI-H23 lung) | growth (NCI-H226 lung) | growth (NCI-H322M lung) | growth (HOP-62 NSCLC) | growth (NCI-H460 lung) | growth (NCI-H522 lung) | growth (A549/ATCC NSCLC) | growth (786-0 renal) | growth (COLO 205 colon) | growth (DU-145 prostate) | growth (K-562 leukemia) | growth (MALME-3M melanoma) | growth (MDA-MB-231 breast) | growth (RXF 393 renal) | growth (SF-268 CNS) | growth (SF-295 CNS) | growth (SF-539 CNS) | growth (UACC-257 melanoma) | growth (M14 melanoma) | growth (HOP-92 NSCLC)
1 | Fc1cccc(CNc2c3ccccc3nc3ccccc23)c1F | 60.6% | 72.9% | 63.4% | 72.7% | 48% | 53.8% | 56.7% | 65.4% | 40.9% | 76.7% | 43.4% | 94.1% | 58.2% | 59.5% | 83.4% | 53.7% | 55.5% | 92.9% | 70.6% | –
2 | CC1Cc2c(Cl)ncnc2N(C)c2ccc(F)cc21 (configuration not stated) | 103% | 94.5% | 99.5% | 93.2% | 108% | 89.3% | 70% | 79% | 92.5% | 110% | 99.5% | 91.3% | 98.9% | 104% | 93.8% | 91.2% | 97.5% | 70.3% | 91.5% | –
3 | Nc1ncnc2c1N=C(c1ccc3c(c1)OCO3)CC(c1cccc(Nc3ccnc4cc(Cl)ccc34)c1)N2 (configuration not stated) | 49.8% | 69.8% | 76.2% | 64% | 59.8% | 58% | 67.2% | 55.1% | 82.7% | 63.1% | 2.1% (active) | 97.3% | 70.1% | 72.2% | 69.3% | 46.6% | 86.3% | 59.3% | 57.3% | –
4 | O=C(O)[C@@H]1c2ccccc2-c2ccccc2[C@H]1C(=O)O | 91.4% | 97.8% | 99.2% | 90.8% | 109% | 91% | 102% | 88.8% | 106% | 115% | 98% | 96.8% | 105% | 102% | 105% | 98.8% | 98.4% | 80.6% | 92.5% | –
5 | COc1cc(-c2nc(SCC(C)C)nc(Nc3cccc4ccccc34)c2C#N)cc(OC)c1OC | 102% | 82.5% | 101% | 87.2% | 82.3% | – | 88.4% | 103% | 95.3% | 94.4% | 57% | 87.7% | 57.1% | 119% | 92.6% | 101% | 101% | 106% | 103% | 92.9%
6 | CC1(C)CC[C@]2(C(=O)O)CC[C@]3(C)C(=CC[C@@H]4[C@@]5(C)C/C(=C/O)C(=O)C(C)(C)[C@@H]5CC[C@]43C)[C@@H]2C1 | 22.2% | 96.2% | 62.2% | 73.1% | 83.6% | 25.2% | 89.4% | 84.3% | 74.9% | 85.2% | 32.2% | 89.9% | 111% | 93.7% | 57.2% | 79.9% | 29.2% | 91.6% | 79.1% | –
7 | COC(=O)[C@]1(C)CCC[C@]2(C)[C@H]3C[C@H]4C(C(C)C)=C[C@]3(CC[C@H]21)[C@H]1[C@@H]4[C@@H](OCCC#N)CC[C@@H]1OCCC#N | 46.3% | 46.1% | 98.6% | 75.3% | 33.3% | – | – | 37.3% | 11.9% | 57% | 26.8% | 61.9% | 47.3% | -10.5% (active) | 47.9% | 30% | 59.7% | 37.8% | 40.7% | 26.2%
8 | COc1ccc(-c2cn(-c3cc(OC)c(OC)c(OC)c3)c(=O)n2C(C)=O)cc1 | 94.9% | 88.1% | 99.6% | 83.7% | 106% | 73.5% | 91.8% | 35.4% | 119% | 106% | 61.7% | 90.6% | 76.7% | 109% | 107% | 78.6% | 97% | 82% | 92.6% | –
9 | CCc1nc2c(=O)[nH]cnc2o1 | 107% | 96.4% | 97.8% | 100% | 105% | – | 99.7% | 110% | 110% | 112% | 104% | 83.1% | 117% | 102% | 103% | 110% | 94.8% | 107% | 103% | 72.2%
10 | O=C1c2cccc(NCCN=Cc3cc(O)ccc3O)c2C(=O)c2c(NCCN=Cc3cc(O)ccc3O)cccc21 | -26.1% (active) | 6.91% (active) | -11.3% (active) | -9.1% (active) | -70.8% (active) | – | – | 0.261% (active) | -41.4% (active) | -68.5% (active) | -94.8% (active) | -24.6% (active) | -41% (active) | -34.2% (active) | -34.9% (active) | -23.6% (active) | -8.67% (active) | 57.9% | -4.47% (active) | -25.5% (active)
11 | O=C(O)/C(=C\c1ccc(Cl)cc1)c1ccc(Cl)cc1 | 90.8% | 99.1% | 92.2% | 104% | 97.5% | 81.9% | 88.5% | 90.3% | 117% | 107% | 43.8% | 81.5% | 92.9% | 78.8% | 96.5% | 118% | 95.2% | 85.8% | 95.8% | –
12 | C#CCOc1ccc2ncnc(Nc3cccc(NC(=O)C=C)c3)c2c1 | 80.7% | 76.2% | 61.1% | 63.6% | 65.1% | 50.3% | 56.4% | 56.4% | 87.5% | 54% | 70.6% | 73.9% | 58.1% | 6.44% (active) | 55.9% | 91.6% | 59.2% | 69.5% | 62.8% | –
13 | CNC(=O)c1cc(Oc2ccc3c(c2)sc2nc(-c4cc(OC)c(OC)c(OC)c4)cn23)ccn1 | 61.1% | 49% | 72.5% | 66.8% | 66.2% | 50.4% | 63.6% | 68.1% | 16.7% | 75.2% | 29.3% | -8.33% (active) | 33.8% | 63.2% | 72% | 51% | 62.8% | 49.7% | 52% | –
14 | COc1ccc(-c2nc3c(c(-c4ccccc4)nn3-c3ccccc3)c(-c3ccc(N4CCOCC4)cc3)c2C#N)cc1 | 94% | 102% | 102% | 104% | 97.4% | 103% | 103% | 82.4% | 124% | 106% | 96.9% | 103% | 107% | 38.6% | 112% | 91.6% | 85.9% | 101% | 101% | –
15 | COc1cnc2c(c1)C(=O)c1c-2n(CCCNCCO)c(=O)c2ccncc12 | 1.25% (active) | -43.9% (active) | -2.47% (active) | 9.4% (active) | -41.6% (active) | -30.2% (active) | 7.92% (active) | 12.3% | -15.7% (active) | 3.45% (active) | 5.84% (active) | -30.4% (active) | 6.98% (active) | -11.1% (active) | 14.8% | 6.34% (active) | -15.2% (active) | -19.3% (active) | -1.26% (active) | –
16 | N#CC1=C(c2ccc(Cl)cc2)Nc2c(c(-c3ccc(Cl)cc3)nn2-c2ccccc2)C12C(=O)Nc1ccc(Cl)cc12 (configuration not stated) | 42.3% | 67% | 83.3% | 65% | 35.5% | 25.7% | 31% | 59.1% | 51% | 76.6% | 24.3% | 77% | 50.1% | 21.3% | 38.2% | 23.2% | 74.2% | 63.4% | 41.9% | –
